Bioassay records: PubChem, National Center for Advancing Translational Sciences (NCATS)
Rows were chosen to be rich in hits. Some 3.8% of all compounds tested hit in one or more screens of this group.
ATXN viability = cell viability loss in ATXN counter-screen; S2 cells (HEK-293 line with an ATXN2-luciferase reporter) viability, CellTiter-Fluor protease fluorescence, 24 h; Potency, µM (highest dose often 56.7 µM), actives largely listed as cytotoxic; 400,000 tested, 0.49% active; AID 651635; further: nearly all actives have a fitted effect of over 40% in size
TGFb SMAD3 inh = inhibitors of TGF-b signaling. 410,000 tested, 1.2% active. HepG2 CAGA-GFP TGF-b/SMAD3 reporter, GFP fluorescence, 18 h; TGF-beta stimulated, 500 pg/mL final. AID 588855. Potency, µM (highest dose often 46.1 µM), for the others: at the top dose activity, negative = inhibition, hits mostly inhibitors; further: on the % scale 0 is the no-effect control and ±100 the full control effect; nearly all actives have a fitted effect of over 65% in size
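Per well, imaged GFP fluorescence of HEPG2 CAGA-GFP cells gives the signal; cells get compound, then TGF-beta (500 pg/mL final), 18 h at 37 degrees C; %Activity versus -TGF-beta and +DMSO controls.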
HT1080 IDH1KD tx = kills HT-1080 cells with IDH1 knockdown. HT-1080 IDH1 knockdown viability, ATP luminescence, 48 h. Potency, µM (titrated, usually from 46.1 µM), for the others: top-dose activity, negative = toxicity, usual class: cytotoxic. 360,000 tested, 2% active. AID 686971;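 further: 0% = DMSO wells and -100% = cell-free medium wells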
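Cytotoxicity counter-line: IDH1KD HT-1080, 48 h, CellTiter-Glo. Curves classed by r2, magnitude and activity.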
ATXN2 expr inh = ATXN2 expression inhibition; 360,000 tested, 0.72% active; Potency, µM (highest dose often 57 µM), inactives show top-dose activity change, negative = inhibition, most hits filed as inhibitors; HEK-293 ATXN2-luciferase reporter, luminescence, 24 h; further: on the % scale 0 is the no-effect control and ±100 the full control effect; nearly all actives have a fitted effect of over 55% in size
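qHTS (up to 57 uM final) was run with 24 h compound exposure of reporter cells at 37 °C. Each well was multiplexed: SteadyGlo luminescence measured ATXN2-luciferase expression after a fluorogenic Gly-Phe-AFC viability readout (25 uM final).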
HepG2 tox = HepG2 cytotoxicity, counter-screen for TGF-b inhibitors; Potency, µM (titrated, usually from 46.1 µM), for inactives: at the highest dose activity change, negative = cytotoxicity, most hits filed as cytotoxic; HepG2 CAGA-GFP viability, ATP luminescence, 18 h; AID 588856; 410,000 tested, 0.76% active
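HepG2 CAGA-GFP cells (1000/well, DMEM with 1% FBS) received compound, then TGF-beta at 500 pg/mL final, and were incubated 18 hours at 37 degrees C. Viability was read by CellTiter-Glo luminescence. Media-only wells were set as complete cell-killing and DMSO as no toxicity.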
HT1080-NT tox = kills 2HG-producing HT-1080-NT fibrosarcoma cells. HT-1080-NT fibrosarcoma viability, CellTiter-Glo ATP luminescence, 48 h. Potency, µM (doses to about 46.1 µM), inactives show at the highest dose activity, negative = less viability, most hits filed as cytotoxic. 360,000 tested, 1.6% active. AID 686970;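 further: NT is the 2HG producing partner of a matched IDH1 knockdown line; 0% = DMSO-treated cells and -100% = media-only wells without cells; nearly all actives have a fitted effect of over 55% in size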
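Luminescent CellTiter-Glo readout after 48 hours of compound exposure at 37 degrees C defined viability of HT-1080-NT cells. Activity was normalized to DMSO wells and cell-free media wells; concentration-response curves were fitted and assigned curve classes.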
* = called active by the depositor; i = inactive; ? = inconclusive; / = no result shown; ! = a repeat was not active. The call rests on the fitted dose curve; in most records, active means well fitted curve in the direction sought with a large enough effect; inconclusive means small, poorly fitted or top-dose-only effect, or another doubt; inactive means no such curve, though single readings can be large; an effect the other way counts as inactive or inconclusive. Potency means the concentration at half of the fitted maximal effect.

SMILES | ATXN viability | TGFb SMAD3 inh | HT1080 IDH1KD tx | ATXN2 expr inh | HepG2 tox | HT1080-NT tox
Cc1ccc(NS(=O)(=O)c2ccc(-c3cc(C)no3)cc2)c(C)c1 | / | 13µM* | / | / | -46% | /
COc1ccc(/C=C/C(=O)c2ccc(C)c([N+](=O)[O-])c2)cc1O | i | 18µM* | ? | -19% | 20µM* | -12%
O=C(COc1cccc(C(F)(F)F)c1)Nc1ccccc1N1CCCCC1 | i | 2% | -1% | -3% | -10% | 2%
Cc1ccc(S(=O)(=O)Nc2ccc3ccccc3c2[N+](=O)[O-])cc1 | i | ? | -21% | -11% | -31% | ?
CC(C)C[C@H]1CN([C@@H](CC(C)C)CN2CCC[C@@H]2CN2C(=S)NC[C@@H]2Cc2ccc(O)cc2)C(=S)N1CC1CCCCC1 | 32µM* | ? | 15µM* | 0% | -55% | 21µM*
COc1ccccc1NC(=O)Cn1ccn(-c2cc(C)cc(C)c2)c(=O)c1=O | / | -1% | / | / | -9% | /
O=c1[nH]c2ccccc2c2oc(CCl)nc12 | i | ? | 15µM* | -22% | -95% | 5.8µM*
CS(=O)(=O)N(CC(=O)NCCSCc1ccccc1)c1cc(C(F)(F)F)ccc1Cl | i | ? | / | -12% | -5% | /
Cc1sc2ncn(CC(=O)N(C)c3cccc(C(F)(F)F)c3)c(=O)c2c1S(=O)(=O)N1CCN(c2ncccn2)CC1 | i | 0% | / | -3% | -7% | /
Cc1cccc(/C=C/C(=O)c2cc(Br)ccc(=O)c2O)c1 | i | ? | ? | 12% | -29% | ?
COc1cc(C2CC(=O)c3c([nH]c(C(=O)OCCOC(C)C)c3C)C2)cc(OC)c1OC (configuration not stated) | ? | -34% | -2% | 32µM* | -46% | -3%
CCOc1ccc(-c2cnc(NCc3ccc(OC)cc3OC)n2C)cc1 | i | -19% | / | -22% | -42% | /
Cc1ccc2nc(NC(=O)c3ccc(S(=O)(=O)N4CCCc5ccccc54)cc3)sc2c1 | i | -1% | 16µM* | -19% | -27% | 18µM*
CCCCCCCCCCCCCCCC(=O)OC(CC(=O)O)C[N+](C)(C)C (configuration not stated) | ? | -2% | ? | ? | -1% | 9.2µM*
CC1Nc2ncnc(N3CCc4ccccc4C3)c2N(Cc2ccc(Br)cc2)C1=O (configuration not stated) | ? | ? | ? | ? | -24% | ?
Fc1ccc(Nc2nc(NCc3ccccc3)nc3ccsc23)cc1 | ? | ? | -25% | ? | 13µM* | 21µM*
Cc1cc(C(=O)N/N=C/c2ccc3c(c2)OCO3)c2ccccc2n1 | ? | -12% | 4.1µM* | -16% | -2% | ?
COC(=O)C1CCN(Cc2ccc3c(c2)CN(C(=O)c2cc4cc(F)ccc4[nH]2)CCO3)CC1 | i | / | / | / | / | /
COc1ccccc1N1CCN(C(=O)c2ccc(Cl)c(S(=O)(=O)NCc3ccco3)c2)CC1 | i | -7% | 7.1µM* | -25% | -14% | 8.9µM*
C[C@@H](c1ccccc1)N1C[C@@H](COCc2ccccc2)Oc2cc(N3CC[C@@H](N(C)C)C3)ccc2S1(=O)=O | 20µM* | / | 23µM* | 28µM* | / | 18µM*
CC(=O)C(=Cc1ccc(-c2ccccc2)cc1)C(=O)c1ccccc1 | / | / | 23µM* | ? | / | 15µM*
Cc1ccc(CNC(=O)C2CC(c3cc(C(F)(F)F)cc(C(F)(F)F)c3)=NO2)o1 (configuration not stated) | i | -25% | 23µM* | -22% | -18% | ?
CCN(CC)CCOC(=O)c1ccc(NC(=O)CCCN2C(=O)S/C(=C/c3ccc(OC)cc3)C2=S)cc1 | ? | -7% | 12µM* | 7.1µM* | -28% | ?
CCOC(=O)c1ccc(NC(=S)N(CCCN2CCCCC2)Cc2ccco2)cc1 | i | 0.63µM* | ? | -1% | -26% | ?
CC(=NNC(=S)Nc1ccc(C)cc1)c1ccccn1 | i | ? | ? | -60% | -57% | ?
SMILES | ATXN viability | TGFb SMAD3 inh | HT1080 IDH1KD tx | ATXN2 expr inh | HepG2 tox | HT1080-NT tox
Cc1cc(C)cc(NC(=O)Cn2c(=O)n(CCC(C)C)c(=O)c3cccnc32)c1 | i | -11% | / | -10% | -11% | /
CCCCOc1ccc(N=Cc2cccs2)cc1 | i | 11% | -4% | 10% | 7% | 3%
COc1ccc(OC)c(CNc2ncnc3onc(-c4ccc(Cl)cc4)c23)c1 | ? | 3% | / | -5% | -8% | /
CO/N=C\CC(=O)Nc1ccc(Cl)cc1Cl | i | -16% | 8.2µM* | -31% | 1% | ?
Oc1ccc(C[C@@H](CN2CCCC2CN2C(=S)NC[C@@H]2Cc2ccccc2)N2C[C@H](Cc3ccccc3)N(CC3CCCCCC3)C2=S)cc1 (some centres not stated) | i | / | -15% | -4% | / | -3%
CCCCn1nnnc1C(c1cc2ccccc2o1)N(CCN(C)C)Cc1ccccc1 (configuration not stated) | / | / | 21µM* | 32µM* | / | 18µM*
Cc1cccc(CNC(=O)c2cnn(-c3nccc(-c4cc(C)sc4C)n3)c2C)n1 | i | / | / | / | / | /
COc1ccccc1N1CCN(c2nc(C)nc3c2oc2ccccc23)CC1 | ? | ? | 1.3µM* | 35µM* | -52% | 1.1µM*
Cc1ccc(OCCCCNC2CCCC(C)C2C)c(C)c1 (configuration not stated) | ? | ? | ? | ? | -94% | 21µM*
c1ccc(CNCCCn2cnc3c(OCc4ccccc4)ncnc32)cc1 | i | 17% | -11% | -6% | -8% | -2%
OC[C@@H](O)[C@H](O)[C@H](O)[C@@H](O)CO | i | / | / | 13% | / | /
CCn1c(SCC(=O)NCc2ccco2)nnc1-c1cccc(N(C)C)c1 | / | 3% | / | / | 11% | /
CCOC(=O)C1=CN(Cc2cccc(F)c2)S(=O)(=O)NC1c1ccc(F)c(Cl)c1 (configuration not stated) | i | 16µM* | ? | ? | -48% | 26µM*
CCc1nc2c(OCc3ccc(Cl)cc3Cl)cccn2c1N(C)C(=O)CC(C)C | i | ? | ? | ? | 11µM* | 26µM*
COc1ccccc1/C=C/C=N/n1c(C)nnc1C | ? | -5% | 16% | 33% | 0.89µM* | 23%
